What all share (assay): NCI-60 one-dose screen, 48 h (100 = growth as untreated, 0 = no growth, -100 = all killed)
Common to all, as to settings: 10 µM unless noted

Experiment [1] deals with DU-145 prostate.
The test system of experiment [2] is K-562 leukemia.
Experiment [3] relates to MALME-3M melanoma.
For experiment [4], the system named is MDA-MB-231 breast.
Experiment [5] deals with RXF 393 renal.
The subject of experiment [6] is SF-268 CNS.
Experiment [7] relates to SF-295 CNS.
For experiment [8], the system named is SF-539 CNS.
Experiment [9] relates to UACC-257 melanoma.
The test system of experiment [10] is M14 melanoma.
Experiment [11] concerns HCT-15 colon.
Experiment [12] concerns HT29 colon.
Experiment [13] deals with SNB-75 CNS.
The subject of experiment [14] is SNB-19 CNS.
Experiment [15] has as its system U251 CNS.
In experiment [16] the test system is PC-3 prostate.
Experiment [17] has as its system SK-MEL-5 melanoma.
The test system of experiment [18] is UACC-62 melanoma.
Experiment [19] relates to LOX IMVI melanoma.
Experiment [20] relates to SK-MEL-28 melanoma.

About 83,000 compounds went through this panel and 20% of them were active in at least one assay; those are over-represented in the sample as a whole.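 In brief: 96-well plates, 48 h treatment, single concentration, percent growth endpoint.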 Unmarked numbers belong to inactive results. The source made the active and inactive calls. How the source made its calls: active means growth percent below 10; inactive means the rest.

Consider `CCCCNC(=S)Nc1ccc(OCc2nc3ccc(Cl)cc3[nH]2)cc1`, for which the growth in experiment [1] is 26.3%; in [2] it was 11.1%; in experiment [3], 41.2%; in [4], 10.5%; in experiment [5], -1.67% (active); in [6], 48.3%. The growth in experiment [7] was 67.6%; in experiment [8] it was 28.4%; in experiment [9], 56.9%; in [10] it was 39.1%; in [11] it was 14.5%; in experiment [12] it was 28.4%. Further, the growth in [13] is 26.4%; in experiment [14] it was 53%; in [15] it was 23.7%; in experiment [16], 35.4%; in [17] it was 42.5%; in experiment [18], 29.9%. For the same compound, the results for the growth in [19] and in [20] were -29.8% (active) and 45.5%, respectively.

Take `COc1cc(C2CC(c3ccc(Cl)cc3)=Nc3c(N)nc(N)nc3N2)ccc1Oc1nc(Nc2ccc(F)cc2)nc(N(C)C)n1` (stereo not given): the growth in [1] was 60%; in experiment [2], 8.16% (active); in experiment [3] it was 54.1%; in experiment [4] it was 23.8%; in experiment [5], -4.44% (active); in [6], 52.2%. In addition, the growth in experiment [7] is 53.3%; in experiment [8], 63.7%; in experiment [9], 47.9%; in experiment [10], 43.2%; in [11] it was 25.1%; in [12], 14.3%. For the same compound, the growth in [13] is 33.7%; in experiment [14], 47.7%; in [15] it was 45%; in experiment [16] it was 21.9%; in experiment [17] it was 17.9%; in [18] it was 84.4%. Also, the growth was 16% in [19] and 75.6% in experiment [20].

Turning to `COc1cc(NC(=O)C(C)C)ccc1C(=O)NC(=S)Nc1ccc(S(N)(=O)=O)cc1`, the growth in [1] was 106%; in experiment [2], 108%; in experiment [3], 94.4%; in experiment [4], 93.1%; in experiment [5], 88.7%; in experiment [6], 80.8%. In addition, the growth in [7] is 84.2%; in experiment [8], 88.9%; in experiment [9] it was 101%; in experiment [10], 106%; in experiment [11], 108%; in experiment [12], 101%. In addition, the growth was 95.5% in experiment [13]; 80.8% in experiment [14]; 72% in experiment [15]; 115% in experiment [16]; 114% in experiment [17]; 96.2% in experiment [18]. In addition, the growth is 102% in [19] and 114% in experiment [20].

With `O=C1Nc2cc(-c3ccc(NS(=O)(=O)c4ccc(-c5ccccc5)cc4)cc3)ccc2/C1=C/c1ccc[nH]1`, the growth is -11.5% (active) in [1]; 18.8% in [2]; 50% in experiment [3]; 63.9% in [4]; -37.3% (active) in [5]; 75.8% in experiment [6]. The growth was 30.9% in experiment [7]; 37.4% in experiment [8]; 58.9% in experiment [9]; 38% in [10]; 14.6% in experiment [11]; 0.595% (active) in [12]. For the same compound, the growth was 53.2% in [13]; 72.5% in [14]; 28.2% in [15]; 31.1% in experiment [16]; 46.2% in [17]; 55% in experiment [18]. Also, the growth in [19] was 20.2%; in experiment [20], 52.1%.

`Cc1ccc(C(=O)Nc2ccc(-n3ccnc3)c(C(F)(F)F)c2)cc1C#Cc1cnc2cccnn12`: the growth in [1] was 40.7%; in experiment [2] it was 4.76% (active); in [3], -14% (active); in experiment [4], -15.5% (active); in experiment [5] it was -20% (active); in experiment [6], 45.4%. Also, the growth is 21.8% in [7]; -40.9% (active) in experiment [8]; 8.92% (active) in experiment [9]; 1.02% (active) in experiment [10]; 20.7% in experiment [11]; 17.8% in [12]. Also, the growth was -2.9% (active) in [13]; 36.4% in experiment [14]; 33.6% in [15]; -16.3% (active) in experiment [16]; -55% (active) in experiment [17]; -15.1% (active) in experiment [18]. Besides, the growth in experiment [19] is 3.66% (active); in [20], -10.8% (active).

Regarding `N/C(=N\c1nc2ccccc2s1)NC(=O)Nc1ccccc1F`, the growth was 9.55% (active) in [1]; 13.1% in experiment [2]; 33.3% in experiment [3]; 19.9% in experiment [4]; -1.57% (active) in experiment [5]; 47.2% in experiment [6]. For the same compound, the growth is 2.32% (active) in experiment [7]; -40.1% (active) in experiment [8]; 84.5% in experiment [9]; 31.1% in [10]; 25.7% in experiment [11]; 5.46% (active) in experiment [12]. In addition, the growth is -0.749% (active) in [13]; 28.9% in [14]; 11.2% in [15]; 33.3% in experiment [16]; -0.0152% (active) in experiment [17]; 25.3% in experiment [18]. Further, the growth in [19] was 27%; in experiment [20], 57.3%.

Consider `COc1ccccc1Nc1nnc(-c2c[nH]c3ccccc23)o1`, for which the growth was 12.6% in experiment [1]; 7.09% (active) in experiment [2]; 44.1% in [3]; 3.73% (active) in experiment [4]; -48.2% (active) in [5]; 47.7% in [6]. Also, the growth in experiment [7] was -28.8% (active); in experiment [8], -40.3% (active); in experiment [9], 44.7%; in [10], 20.5%; in experiment [11], 11.5%; in [12] it was 7.44% (active). The growth in [13] is 44%; in [14] it was 43.4%; in [15], 4.61% (active); in experiment [16], 16.4%; in experiment [17], -32.7% (active); in [18], 22.9%. Further, the growth in experiment [19] was 7.77% (active); in [20], 49.2%.

In the case of `Cc1ccc(C2CC(c3ccc(NC(=O)Nc4ccccc4)cc3)=NN2c2ccc(S(N)(=O)=O)cc2)cc1` (stereo not given), the growth in [1] was -76.2% (active); in experiment [2] it was 6.16% (active); in experiment [3] it was -96.5% (active); in [4] it was -90.8% (active); in [5], -91.3% (active); in experiment [6] it was -74.5% (active). For the same compound, the growth in experiment [7] is -71.2% (active); in [8] it was -99.3% (active); in experiment [9], -71.6% (active); in experiment [10] it was -73.2% (active); in experiment [11], -68% (active); in experiment [12], -62% (active). For the same compound, the growth is -68.1% (active) in experiment [13]; -99.8% (active) in experiment [14]; -96.1% (active) in [15]; -59% (active) in experiment [16]; -96.6% (active) in [17]; -96.2% (active) in experiment [18]. Also, the growth in experiment [19] was -100% (active); in experiment [20] it was -99.7% (active).

Values taken from PubChem BioAssay (NCI).
